Test [1] in a line: qHTS assay to identify small molecule antagonists of the thyroid receptor (TR) signaling pathway - cell viability counter screen (AID 743064). Note: nearly all actives have a fitted effect of over 50% in size. Note: potency is the fitted concentration of half-maximal effect. In outline: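 In-well cytotoxicity read by CellTiter-Fluor (30 min, 37 C) following 23.5 h exposure of GH3 cells bearing a TRE-luciferase sensor. Compounds were added alongside 1 nM (final) T3 to drive TR transactivation.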
On the technique in general: Quantitative high-throughput screening tests each substance at several concentrations.

A short description of test [2]: qHTS assay to identify small molecule antagonists of the thyroid receptor (TR) signaling pathway (AID 743065). Note: nearly all actives have a fitted effect of over 55% in size. Note: potency is the fitted concentration of half-maximal effect. In outline:
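GH3.TRE-Luc rat pituitary cells carrying two TR response elements driving luciferase were plated for 4 h, given compound plus 1 nM T3 (final), and incubated 23.5 h at 37 C. ONE-Glo luminescence measured reporter inhibition; CellTiter-Fluor fluorescence tracked cytotoxicity.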

In test [3] the test system is thyroid hormone receptor (rat, GH3 cells). Description: qHTS assay to identify small molecule agonists of the thyroid receptor (TR) signaling pathway (AID 743066; calls by dose curve).
Test [4] has as its target Estrogen receptor (Homo sapiens) (UniProt P03372). Kind of test: qHTS assay to identify small molecule antagonists of the estrogen receptor alpha (ER-alpha) signaling pathway (AID 743069; active = well fitted curve in the direction sought with a large enough effect in the signal ratio in the repeat runs, not every such curve was filed as active; inconclusive = weak or mixed curves, or effect the other way; inactive = no such curve, though single readings can be large or run the other way; the % refers to the signal ratio; note: potency is the fitted concentration of half-maximal effect). A digest of the protocol: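 Estradiol-stimulated ER-alpha-UAS-bla HEK293 cells, 18 hr compound exposure at 37C. LiveBLAzer B/G substrate, 2 hr RT, fluorescence read.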
Test [5] has the same target. Description: qHTS assay to identify small molecule agonists of the estrogen receptor alpha (ER-alpha) signaling pathway (AID 743075; calls by dose curve;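 note: HEK293 GripTite cells with ER-alpha and UAS-driven beta-lactamase reporter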; note: potency is the fitted concentration of half-maximal effect).
For test [6] the target is unchanged. Kind of test: qHTS assay to identify small molecule agonists of the estrogen receptor alpha (ER-alpha) signaling pathway using the BG1 cell line (AID 743079). Note: nearly all actives have a fitted effect of over 20% in size. Note: potency is the fitted concentration of half-maximal effect. To be noted: BG1Luc4E2 cells, ERE-luciferase agonist, 22 h; activation: at 70.3 µM (top of the series).
Test [7] can be described thus: qHTS assay to identify small molecule antagonists of the estrogen receptor alpha (ER-alpha) signaling pathway using the BG1 cell line (AID 743080; calls by dose curve;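 note: BG1 cells stimulated with 17beta-estradiol alongside compound; nearly all actives have a fitted effect of over 25% in size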; note: potency is the fitted concentration of half-maximal effect). A digest of the protocol: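 After 5 days in phenol-red-free 10% charcoal-stripped FBS medium, BG1-Luc-4E2 cells were seeded, left 24 h at 37 C, co-treated with compounds and 17beta-estradiol for 21.5 h, then assayed for viability and luciferase.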

Test [8] is described as follows: qHTS assay to identify small molecule antagonists of the estrogen receptor alpha (ER-alpha) signaling pathway using the BG1 cell line - cell viability counter screen (AID 743081).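 Note: compound given together with 17beta-estradiol as the ER stimulus; nearly all actives have a fitted effect of over 45% in size.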 Note: potency is the fitted concentration of half-maximal effect.
In another test the target is Aromatase (Homo sapiens) (UniProt P11511). Kind of test: qHTS assay to identify aromatase inhibitors (AID 743083). Note: nearly all actives have a fitted effect of over 55% in size. Note: potency is the fitted concentration of half-maximal effect.
Sequence of Aromatase (Homo sapiens) (P11511 whole entry, looked up): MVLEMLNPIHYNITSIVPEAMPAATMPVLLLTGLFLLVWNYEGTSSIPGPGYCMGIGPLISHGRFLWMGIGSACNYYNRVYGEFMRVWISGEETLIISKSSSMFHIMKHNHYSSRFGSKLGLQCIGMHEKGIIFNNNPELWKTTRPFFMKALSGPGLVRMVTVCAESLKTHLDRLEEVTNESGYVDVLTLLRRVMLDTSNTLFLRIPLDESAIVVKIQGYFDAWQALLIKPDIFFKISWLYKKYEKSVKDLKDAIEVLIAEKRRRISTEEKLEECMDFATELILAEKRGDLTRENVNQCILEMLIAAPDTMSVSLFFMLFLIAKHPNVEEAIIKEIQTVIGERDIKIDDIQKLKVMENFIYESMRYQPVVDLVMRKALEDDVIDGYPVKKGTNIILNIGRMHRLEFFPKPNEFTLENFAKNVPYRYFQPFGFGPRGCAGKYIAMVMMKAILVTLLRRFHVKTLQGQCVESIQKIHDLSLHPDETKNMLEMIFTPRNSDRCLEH
Test [9] is described as follows: qHTS assay to identify small molecule antagonists of the estrogen receptor alpha (ER-alpha) signaling pathway - cell viability counter screen (AID 743074; calls by dose curve;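 note: HEK293 cells carrying ER-alpha-UAS-bla reporter stimulated with 17beta-estradiol; nearly all actives have a fitted effect of over 45% in size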; note: potency is the fitted concentration of half-maximal effect).

The text below walks through data of PubChem BioAssay (Tox21).

Structures are written as SMILES. The source made the active and inactive calls. Unless noted, calls come from the whole dose curve; as a rule, active = well fitted curve in the direction sought with a large enough effect in the repeat runs; inconclusive = weak or mixed curves; inactive = no such curve, though single readings can be large; an effect the other way counts as inactive or inconclusive.

Sequence of Estrogen receptor (Homo sapiens) (P03372 whole entry, looked up): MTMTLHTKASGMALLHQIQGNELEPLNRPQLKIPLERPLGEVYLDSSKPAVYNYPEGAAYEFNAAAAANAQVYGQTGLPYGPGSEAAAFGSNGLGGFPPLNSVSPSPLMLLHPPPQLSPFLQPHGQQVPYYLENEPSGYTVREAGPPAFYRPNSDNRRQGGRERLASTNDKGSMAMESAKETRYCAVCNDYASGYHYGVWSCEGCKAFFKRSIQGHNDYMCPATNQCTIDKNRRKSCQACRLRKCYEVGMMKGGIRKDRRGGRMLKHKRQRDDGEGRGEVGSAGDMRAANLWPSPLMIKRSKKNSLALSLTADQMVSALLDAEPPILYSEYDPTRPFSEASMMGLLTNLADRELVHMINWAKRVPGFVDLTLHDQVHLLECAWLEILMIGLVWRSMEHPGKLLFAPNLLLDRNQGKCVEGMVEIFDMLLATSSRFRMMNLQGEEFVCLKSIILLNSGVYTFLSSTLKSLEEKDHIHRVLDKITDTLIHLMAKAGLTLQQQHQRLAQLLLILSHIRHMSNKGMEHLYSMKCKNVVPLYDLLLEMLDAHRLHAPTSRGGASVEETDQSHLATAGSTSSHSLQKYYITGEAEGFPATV

For `O=C[C@H](O)[C@@H](O)[C@H](O[C@H]1O[C@H](CO)[C@@H](O[C@H]2O[C@H](CO)[C@@H](O)[C@H](O)[C@H]2O)[C@H](O)[C@H]1O)[C@H](O)CO`, the Potency entry in [1], in test [2], in [3], in test [4], in [5] and in test [7] was “inactive” each time. The Potency result (in [8]; with Aromatase (Homo sapiens)) was “inactive” throughout. Further, the Potency in test [6] is 26.6 µM (active).

Consider `CCCCCCCCCCCCCCCCCC(=O)OCCO`, for which the Potency result in test [1], in [2], in test [3], in test [4], in test [5] and in test [7] was “inactive” throughout. In addition, the Potency entry (in test [8]; in the test with Aromatase (Homo sapiens)) was “inactive” throughout. Moreover, the Potency in [6] is 9.44 µM (active).

Take `CCCCCCCN(CC)CCCC(O)c1ccc(NS(C)(=O)=O)cc1` (configuration not stated): the values for the Potency in test [1] and in test [2] were 23.7 µM (active) and 21.1 µM (active), respectively. The Potency result in test [3] and in [9] was “inactive” each time.

Turning to `OCC(O)COc1ccc(Cl)cc1` (configuration not stated), the Potency result in test [1], in [2], in test [3], in test [4], in [5] and in [6] was “inactive” in each case. The Potency result (in test [7]; in test [8]; with Aromatase (Homo sapiens)) was “inactive” in each case.

As for `CN(C)c1ccc(C(=C2C=CC(=[N+](C)C)C=C2)c2c(O)c(S(=O)(=O)[O-])cc3cc(S(=O)(=O)O)ccc23)cc1`, the Potency in [1] is 29.8 µM (active); in [2], 11.9 µM (active); in test [8], 23.7 µM (active); with Aromatase (Homo sapiens), 26.6 µM (active). Moreover, the Potency result in [3], in test [4] and in test [5] was “inactive” each time.

For `NC(=S)N=Nc1ccc(NN=C(N)N)cc1`, the Potency in test [1] is 23.7 µM (active); in test [2], 26.6 µM (active); in [8], 26.6 µM (active). Besides, the Potency entry in [3], in [9], in test [5], in [6] and in [7] was “inactive” throughout.

Consider `O=C(OCc1ccccc1)c1cccnc1`, for which the Potency result in test [1], in [2], in [3], in test [4], in test [5] and in test [6] was “inactive” each time. Besides, the Potency entry (in test [7]; in test [8]; with Aromatase (Homo sapiens)) was “inactive” each time.

For `C#CCC(Cc1cnc2nc(N)nc(N)c2n1)c1ccc(C(=O)N[C@@H](CCC(=O)O)C(=O)O)cc1` (some centres not stated), the Potency entry in test [1], in test [3], in test [4], in [5], in [6] and in [8] was “inactive” in each case. Further, in the test with Aromatase (Homo sapiens), the Potency entry is “inactive”. In addition, the Potency in test [2] was 0.75 µM (active).

`CCCCCCCCCCCCCCCCOCCOCCOCCOCCOCCOCCOCCOCCOCCOCCOCCOCCOCCOCCOCCOCCOCCOCCOCCOCCO`: the Potency was 29.8 µM (active) in test [1]; 26.6 µM (active) in test [2]; 4.25 µM [inconclusive] (active) in [4]; 21.3 µM (active) in [9]; 3.76 µM (active) in test [7]; 23.7 µM (active) in [8]. Moreover, the Potency entry in [3] is “inactive”.

As to `Cc1onc(-c2ccccc2)c1C(=O)N[C@@H]1C(=O)N2[C@@H]1SC(C)(C)[C@@H]2C(=O)O`, the Potency entry in test [1], in test [2], in [3], in [4], in test [5] and in test [6] was “inactive” in each case. Besides, the Potency result (in test [7]; in test [8]; in the test with Aromatase (Homo sapiens)) was “inactive” throughout.

Turning to `CO[C@H]1[C@@H](O)[C@H](N)[C@@H](O[C@H]2O[C@H]([C@H](C)N)CC[C@H]2N)[C@H](O)[C@@H]1N(C)C(=O)CN`, the Potency entry in test [1], in [2], in test [3], in test [4], in test [5] and in test [7] was “inactive” in each case. The Potency result (in test [8]; with Aromatase (Homo sapiens)) was “inactive” each time. Moreover, the Potency in test [6] was 33.5 µM (active).

Consider `CC(=O)Oc1c(C)cc(OCC(O)CNC(C)C)c(C)c1C` (configuration not stated), for which the Potency result in [1], in test [2], in test [3], in [9], in test [7] and in test [8] was “inactive” in each case. Also, in the test with Aromatase (Homo sapiens), the Potency entry was “inactive”. For the same molecule, the Potency in test [5] is 10.7 µM [inconclusive] (active); in test [6], 3.76 µM (active).

For the molecule `c1ccc2c(CCC3CCNCC3)c[nH]c2c1`, the results for the Potency in test [1] and in test [2] were 18.8 µM (active) and 21.1 µM (active), respectively. Also, the Potency result in test [3], in test [4], in [5], in test [6], in test [7] and in [8] was “inactive” each time. Also, in the test with Aromatase (Homo sapiens), the Potency result is “inactive”.

In the case of `CCOC(=O)Nc1ccc2c(c1)N(C(=O)CN(C)C)c1ccccc1CC2`, the Potency in test [1] and in [2] was 48.6 µM (active) throughout. Also, the Potency entry in [3] and in test [9] was “inactive” throughout.

Take `CCCCCCCCCCCCCCCC(=O)OC[C@@H](COP(=O)([O-])OCC[N+](C)(C)C)OC(=O)CCCCCCCCCCCCCCC`: the Potency result in test [1], in test [2], in test [3], in test [4], in [5] and in test [7] was “inactive” throughout. For the same molecule, the Potency entry (in [8]; with Aromatase (Homo sapiens)) was “inactive” each time. The Potency in test [6] was 29.8 µM (active).

Turning to `C[N+](C)(CCCCCC[N+](C)(C)C1c2ccccc2-c2ccccc21)C1c2ccccc2-c2ccccc21`, the Potency result in test [1], in test [2], in [3], in test [4], in test [5] and in test [6] was “inactive” each time. Moreover, the Potency entry (in [7]; in test [8]; in the test with Aromatase (Homo sapiens)) was “inactive” throughout.

For the molecule `C[C@@H]1C[C@H]2[C@@H]3CCC4=CC(=O)C=C[C@]4(C)[C@@]3(F)[C@@H](O)C[C@]2(C)[C@@]1(O)C(=O)COC(=O)c1cccc(S(=O)(=O)O)c1`, the Potency result in test [1], in test [2], in test [3], in test [9], in test [5] and in test [8] was “inactive” throughout. Also, the Potency entry in the test with Aromatase (Homo sapiens) was “inactive”. The Potency in test [6] was 15 µM (active).

Take `CCCCC[C@H](O)/C=C/[C@@H]1[C@H]2C/C(=C/CCCC(=O)O)O[C@H]2C[C@H]1O`: the Potency result (in test [1]; in [2]; in [3]; in test [9]; in test [6]; with Aromatase (Homo sapiens)) was “inactive” in each case.
